PfHsp40 rescue: rescue of yeast from PfHsp40 toxicity, primary screen, S. cerevisiae, ATP luminescence. growth rescue, % at 12.5 µM. S. cerevisiae expressing PfHsp40, growth rescue. actives 0.68% (n = 340,000); in the data active means growth rescue above about 28%, passing the limit was not always enough; inconclusive means no clear call, values can overlap the other calls;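 further: yeast W303a lacking pdr1 and pdr3 grown in galactose medium; growth measured after three days at 30 °C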
Sa ugtP lethal: growth inhibition of ugtP-null S. aureus, primary screen, RN4220 ugtP deletion, OD600 | 16 h | growth inhibition, % (concentration not given with the values) | actives 0.54% (n = 330,000); in the data active means growth inhibition above about 68%;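 further: plate controls were untreated wells for no effect and antibiotic for full effect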
SSB-PriA inh: inhibitors of Klebsiella pneumoniae PriA binding to SSB C-terminal tail, primary screen, biochemical, AlphaScreen; actives 0.6% (n = 430,000); inhibition, % at 33 µM; AID 1272365, 2023; AlphaScreen SSBct-PriA binding, biotinylated peptide; PriA–SSB C-terminal tail interaction (Klebsiella pneumoniae); in the data active means inhibition mostly above about 37%, no sharp cut-off; inactive means mostly below about 20%;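 further: plate controls were negative control peptide for no effect and reference peptide for full effect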
VHR inh abs: VHR1 phosphatase inhibitors, primary screen, biochemical, absorbance, uHTS | Dual specificity protein phosphatase 3 (Homo sapiens), P51452 | recombinant VHR phosphatase, pNPP absorbance | inhibition, % at 13.3 µM | actives 0.52% (n = 290,000); in the data active means inhibition above about 50%
Target sequence (P51452 whole entry, looked up): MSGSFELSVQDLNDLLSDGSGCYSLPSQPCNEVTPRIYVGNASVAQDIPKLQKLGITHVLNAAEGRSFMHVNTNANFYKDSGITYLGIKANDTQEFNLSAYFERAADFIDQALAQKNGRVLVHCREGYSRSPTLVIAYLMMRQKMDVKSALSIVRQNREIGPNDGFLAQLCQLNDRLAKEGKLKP
RN4220 kill: growth inhibition of S. aureus RN4220, primary screen, OD600 | 16 h | inhibition, % (no concentration beside the values) | actives 0.33% (n = 330,000) | AID 1259311, 2017; in the data active means inhibition above about 85%;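 further: plate controls were untreated cells for no effect and reference antibiotic for full effect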
Mtb hypoxia rep: PubChem AID 1159583; actives 0.1% (n = 300,000); fluorescence inhibition, % (no concentration beside the values); M. tuberculosis hypoxia-regulated fluorescent reporter, fluorescence; in the data active means fluorescence inhibition mostly above about 23%, no sharp cut-off; inactive means mostly below about 17%
* hit, by the source's call; u = inconclusive; x = no result given. Rows were chosen to be rich in hits. Some 1.8% of all compounds tested hit in one or more screens of this group.

SMILES | PfHsp40 rescue | Sa ugtP lethal | SSB-PriA inh | VHR inh abs | RN4220 kill | Mtb hypoxia rep
Cc1cc(NCc2ccccc2)n2ncc(-c3ccccc3)c2n1 | 1.7 | 49.8 | -24.7 | 54.7* | -2.6 | 11.3
CC(=O)CC1(O)C(=O)N(Cc2ccccc2)c2ccccc21 (configuration not stated) | -0.7 | -6.7 | -18.6 | 27.3 | 2.7 | 4.6
Cc1nnc2ccc(N3CCN(C(=O)Nc4ccccc4C(F)(F)F)CC3)nn12 | x | x | -5.0 | x | x | x
Oc1ccc(N=Nc2ccccc2)o1 | 288.5* | 4.7 | -9.9 | 23.3 | 1.9 | 6.2
CCOC(=O)CSc1cccc2cccnc12 | 0.4 | 0.7 | 98.5* | 8.8 | 1.2 | x
Cc1nc(C)c(C(N)=O)s1 | x | x | -22.0 | x | x | x
CN(C)S(=O)(=O)c1ccc(C(=O)Nc2cc(C(=O)N3CCOCC3)cn(C)c2=O)cc1 | x | x | 0.0 | x | x | x
Cc1cccc(C)c1NC(=O)CSc1nnc(NC(=O)CN2CCOCC2)s1 | 63.9* | 11.4 | -14.7 | 20.5 | 5.6 | x
O=C(COc1ccc(Cl)cc1Cl)NCCn1nc(-c2ccco2)ccc1=O | x | x | 3.0 | x | x | x
N#Cc1cc2c([nH]c1=O)CCN(C(=O)c1cccc(C(F)(F)F)c1)C2 | x | x | -15.0 | x | x | x
S=c1[nH]nc(-c2ccccn2)n1N=Cc1ccc(Br)s1 | x | x | 79.2* | x | x | x
Cc1nnc(NC(=O)CCCOc2ccc(C(C)(C)C)cc2)s1 | x | x | -7.0 | x | x | x
CCc1ccccc1NC(=O)C1CCCN(c2ncccn2)C1 (configuration not stated) | -0.4 | 1.1 | -7.7 | 50.4* | 2.2 | 5.8
Cc1ccc(N(C(=O)Nc2ccccc2)C2=NCC(C)S2)cc1 (configuration not stated) | -0.4 | 87.7* | 1.1 | -1.8 | 4.9 | -1.7
Cc1cc2cc(CNC(=S)Nc3ccc(OC(F)(F)F)cc3)ccc2n1C | -0.3 | -0.6 | 62.2* | -7.3 | -3.7 | 5.8
CCn1cc(C(=O)O)c(=O)c2cnc(N3CCN(C(=S)NC(=O)c4ccccc4)CC3)nc21 | -0.7 | 17.5 | -6.2 | -10.8 | 20.5 | 6.1
CCn1cc(C(=O)O)c(=O)c2cc(F)c(N3CCN(C(=S)NC(=O)c4ccccc4C)CC3)cc21 | 0.3 | 99.7* | 1.6 | 8.4 | 99.9* | 20.9
CCOC(=O)c1c(C)oc2c1c(C(c1ccccc1)N1CCOCC1)c(O)c1ccccc12 (configuration not stated) | 0.3 | 89.2* | 10.1 | 21.8 | 13.8 | 8.4
O=C(N/C(=C/C=C/c1ccccc1)C(=O)N1CCCCC1)c1ccc([N+](=O)[O-])cc1 | -0.4 | -6.1 | 39.1* | 5.5 | 7.2 | -2.8
CN1CCN(C(CC(=O)Nc2ccc(F)cc2F)C(=O)O)CC1 (configuration not stated) | x | x | 6.0 | x | x | x
CCCCCCCCCn1cc(C(C)=O)c(=O)[nH]c1=O | 1.2 | 2.7 | -19.9 | 50.3* | 5.3 | 7.7
Cc1cc2cc(CNC(=S)Nc3ccccc3)ccc2n1C | x | x | 66.4 | x | x | x
CCOc1ccc(NC(=O)c2ccc(NC(=O)c3cn4c5c(c(N6CCN(C)CC6)c(F)cc5c3=O)OCC4C)cc2)cc1 (configuration not stated) | -1.6 | 98.2* | -3.4 | -5.4 | 97.5* | x
O=C(NC[C@H](O)c1cccc2ccccc12)C(=O)Nc1ccc2c(c1)OCO2 | x | x | 0.0 | x | x | x
Cc1noc(/C=C/c2ccco2)c1S(=O)(=O)N1CCC(C(=O)NC(C)c2ccccc2)CC1 (configuration not stated) | -0.8 | -8.0 | -8.4 | 50.0* | -16.8 | 8.1
SMILES | PfHsp40 rescue | Sa ugtP lethal | SSB-PriA inh | VHR inh abs | RN4220 kill | Mtb hypoxia rep
COc1ccc(S(=O)(=O)N=C2C=C(Nc3ccc(O)cc3)C(=O)c3ccccc32)cc1 | x | x | 40.4* | x | x | x
O=C1c2ccccc2C(=O)c2c1ccc1c(=O)n(-c3ccccc3)[nH]c21 | 0.9 | 57.9 | -16.1 | -5.5 | 73.9 | 2.5
COc1ccc(NC(=S)Nc2ncccc2C)cc1OC | 0.8 | -3.4 | -3.3 | -7.4 | 3.6 | 5.9
Cc1nc(-c2cccc(NC(=O)C3CN(C(=O)c4ccc5c(c4)OCO5)C3)c2)cs1 | x | x | 1.0 | x | x | x
CN(C(=O)C(=O)Nc1nc(-c2ccccn2)cs1)C1CCSC1 (configuration not stated) | x | x | 138.0* | x | x | x
O=[N+]([O-])c1ccc(-[n+]2nc(-c3ccccc3)nn2-c2ccc(I)cc2)cc1 | x | x | 155.0* | x | x | x
COc1ccc(-c2csc(NC(=O)c3ccccc3F)n2)cc1 | 6.1 | 14.9 | -7.5 | -19.7 | -6.9 | 16.6
CCCN1CCCc2cc(CCNC(=O)C(C)C)ccc21 | x | x | 58.9 | x | x | x
COc1ccc(OCc2nc(C#N)c(N3CCCCCC3)o2)cc1 | x | x | 102.5* | x | x | x
O=C(c1ccc(F)cc1F)N1CCC(c2nnc(-c3ccco3)s2)CC1 | x | x | 9.0 | x | x | x
CCC(=O)Nc1nc2ccccc2n1CCN(C)C | -1.4 | 11.1 | 2.1 | 57.4* | -1.0 | x
O=C(O)c1ccc2[nH]c3c(c2c1)CCCC3 | 34.6* | -5.1 | -3.7 | 11.4 | 1.2 | -10.1
CCOc1ccc(C(=O)CSc2nc3cc(C(=O)NCC(C)C)ccc3c(=O)n2CCOC)cc1 | x | x | -8.0 | x | x | x
O=C(Cn1cc(-c2ccc(F)cc2)cn1)N1CCC(S(=O)(=O)c2ccc(F)cc2)CC1 | x | x | 3.0 | x | x | x
Cc1ccc(NC(=O)C2C3C=CC4(O3)C2C(=O)N(CCCN2CCCCC2)C4C(=O)NC2CCCCC2)cc1Cl (configuration not stated) | 0.8 | 3.2 | -11.7 | 16.0 | 1.3 | 0.1
CCN1/C(=C/c2ccc3cccc(C)c3[n+]2CC)Sc2ccccc21 | -0.7 | 99.6* | 15.6 | 18.6 | 99.6* | x
O=C(O)c1ccc(/C=C/c2ccc3cccc(O)c3n2)cc1 | -0.2 | -2.9 | -7.7 | 15.4 | 6.7 | 13.1
COc1ccc(NC(=O)CSc2ccccc2)c([N+](=O)[O-])c1 | 1.3 | 1.0 | 26.2 | -3.1 | 3.6 | 6.9
CCC1CCCCN1CCCNC(=O)c1cn(C)c2ccc(S(=O)(=O)N3CCOCC3)cc2c1=O (configuration not stated) | 1.1 | 0.4 | -16.5 | 68.5 | 1.6 | 7.3
CN(C)c1nc(N(C)C)nc(N(C#N)CN2C(=O)c3ccccc3C2=O)n1 | x | -9.7 | x | 51.9* | 0.2 | 2.8
COc1ccc(C)cc1NC(=O)c1nnn(Cc2cccc(C(F)(F)F)c2)c1N | 0.6 | 98.1* | -8.8 | 3.9 | -3.0 | 11.0
C#CC[N+](C)(C)CCCCCCCCCCCC | -0.5 | 98.9* | 2.2 | -0.8 | 98.9* | 15.0
